In PMC7862700, “An all-to-all approach to the identification of sequence-specific readers for epigenetic DNA modifications on cytosine”:

Experiments:
Experiment in all cases: DAPPL (digital affinity profiling via proximity ligation, sequencing); 10 mM Tris-HCl pH 7.5, 50 mM NaCl, 1 mM DTT, 4% glycerol, room temperature, 30 min; GST-TFs on glutathione beads, 16-mer random dsDNA library, 0.1% formaldehyde crosslink after washing; high values mean tight binding
Settings in all cases: protein: recombinant; tags: N-terminal GST; dsDNA, one strand shown
ELK1 = molecular target: T1, ELK1 (Homo sapiens, UniProt P19419 1-428)
T1 sequence: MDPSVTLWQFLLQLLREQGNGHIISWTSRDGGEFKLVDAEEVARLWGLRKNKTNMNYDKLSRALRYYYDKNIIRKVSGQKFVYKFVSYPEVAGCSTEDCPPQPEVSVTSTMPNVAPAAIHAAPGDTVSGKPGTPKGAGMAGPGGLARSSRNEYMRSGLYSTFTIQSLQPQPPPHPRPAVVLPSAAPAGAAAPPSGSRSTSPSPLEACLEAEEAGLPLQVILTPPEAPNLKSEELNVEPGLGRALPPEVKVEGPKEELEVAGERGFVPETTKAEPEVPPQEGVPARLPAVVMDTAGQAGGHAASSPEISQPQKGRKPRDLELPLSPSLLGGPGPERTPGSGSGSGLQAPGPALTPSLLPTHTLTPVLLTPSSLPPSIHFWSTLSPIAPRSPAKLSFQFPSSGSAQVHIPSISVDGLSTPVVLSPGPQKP
Summary of the method: (§1)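 GST fusions of human transcription factors were expressed in yeast and captured with glutathione beads. Once given DNA barcodes and pooled alongside a tag-only sample, they were incubated for 30 min at room temperature with 200 nmole of a random double-stranded 16-mer DNA library in Tris/NaCl/DTT/glycerol buffer, then washed, crosslinked (0.1% formaldehyde), proximity-ligated, PCR-amplified and sequenced on an Illumina NextSeq500. The binding signal of each hexamer is its read frequency for a factor divided by its frequency for the tag-only sample.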

GABPA = molecular target: T2, GABPA (Homo sapiens, UniProt Q06546 1-454)
T2 sequence: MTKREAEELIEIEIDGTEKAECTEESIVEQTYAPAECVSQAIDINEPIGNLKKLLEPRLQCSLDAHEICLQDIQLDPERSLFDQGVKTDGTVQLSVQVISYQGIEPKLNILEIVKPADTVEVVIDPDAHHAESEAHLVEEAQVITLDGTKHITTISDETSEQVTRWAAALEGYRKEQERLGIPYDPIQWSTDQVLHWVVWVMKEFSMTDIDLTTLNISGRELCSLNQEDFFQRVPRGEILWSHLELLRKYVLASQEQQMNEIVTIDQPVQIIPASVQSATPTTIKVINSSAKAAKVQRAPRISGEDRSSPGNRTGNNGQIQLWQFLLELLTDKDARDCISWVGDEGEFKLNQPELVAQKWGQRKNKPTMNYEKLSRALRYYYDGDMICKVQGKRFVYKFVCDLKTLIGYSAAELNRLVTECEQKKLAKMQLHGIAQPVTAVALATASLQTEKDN
Summary of the method: as §1

ERG = molecular target: T3, ERG (Homo sapiens, UniProt P11308 1-479)
T3 sequence: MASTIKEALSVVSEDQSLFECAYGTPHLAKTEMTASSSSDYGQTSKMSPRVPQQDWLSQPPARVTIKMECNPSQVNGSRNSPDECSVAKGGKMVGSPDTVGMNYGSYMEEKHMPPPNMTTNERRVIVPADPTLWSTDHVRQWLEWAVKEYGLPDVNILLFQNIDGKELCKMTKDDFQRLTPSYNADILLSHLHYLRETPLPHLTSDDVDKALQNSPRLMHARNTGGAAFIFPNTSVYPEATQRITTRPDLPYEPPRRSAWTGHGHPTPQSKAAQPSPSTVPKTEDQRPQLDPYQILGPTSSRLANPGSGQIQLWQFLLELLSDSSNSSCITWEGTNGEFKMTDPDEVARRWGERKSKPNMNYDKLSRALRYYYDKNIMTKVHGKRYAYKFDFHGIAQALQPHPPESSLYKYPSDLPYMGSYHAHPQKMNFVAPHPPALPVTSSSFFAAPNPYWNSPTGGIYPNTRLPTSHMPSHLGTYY
Summary of the method: as §1

ELF1 = ELF1 (Homo sapiens, UniProt P32519 1-619)
Summary of the method: as §1

EHF = molecular target: T4, EHF (Homo sapiens, UniProt Q9NZC4 1-300)
T4 sequence: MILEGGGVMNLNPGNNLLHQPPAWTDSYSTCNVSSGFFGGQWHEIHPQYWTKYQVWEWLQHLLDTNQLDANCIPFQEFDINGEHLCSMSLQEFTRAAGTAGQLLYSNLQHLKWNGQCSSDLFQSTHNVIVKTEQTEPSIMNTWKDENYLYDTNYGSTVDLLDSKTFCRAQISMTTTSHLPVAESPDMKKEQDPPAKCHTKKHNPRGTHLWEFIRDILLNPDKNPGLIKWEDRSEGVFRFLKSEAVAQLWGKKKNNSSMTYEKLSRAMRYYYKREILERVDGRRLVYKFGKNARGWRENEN
Summary of the method: as §1

SPIB = SPIB (Homo sapiens, UniProt Q01892 1-262)
Summary of the method: as §1

ELK3 = molecular target: T5, ELK3 (Homo sapiens, UniProt P41970 1-407)
T5 sequence: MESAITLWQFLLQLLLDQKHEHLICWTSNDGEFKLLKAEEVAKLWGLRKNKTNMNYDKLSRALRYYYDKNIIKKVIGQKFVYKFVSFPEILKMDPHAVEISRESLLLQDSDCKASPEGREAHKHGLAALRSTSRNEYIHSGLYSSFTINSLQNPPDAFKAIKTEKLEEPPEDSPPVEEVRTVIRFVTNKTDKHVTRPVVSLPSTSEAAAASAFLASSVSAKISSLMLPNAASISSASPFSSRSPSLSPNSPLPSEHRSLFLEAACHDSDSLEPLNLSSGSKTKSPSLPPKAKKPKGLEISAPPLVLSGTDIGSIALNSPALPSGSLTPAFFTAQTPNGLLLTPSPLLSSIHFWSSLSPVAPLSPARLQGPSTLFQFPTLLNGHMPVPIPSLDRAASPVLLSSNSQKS
Summary of the method: as §1

FEV = molecular target: T6, FEV (Homo sapiens, UniProt Q99581 1-238)
T6 sequence: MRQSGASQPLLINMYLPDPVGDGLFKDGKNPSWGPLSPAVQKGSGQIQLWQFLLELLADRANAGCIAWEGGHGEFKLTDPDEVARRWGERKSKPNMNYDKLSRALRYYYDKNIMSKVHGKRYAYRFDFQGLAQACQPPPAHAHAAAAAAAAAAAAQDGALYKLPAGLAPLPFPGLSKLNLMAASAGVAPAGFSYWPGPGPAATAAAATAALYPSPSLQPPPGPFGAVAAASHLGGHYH
Summary of the method: as §1

ETV5 = ETV5 (Homo sapiens, UniProt P41161 1-510)
Summary of the method: as §1

ELF4 = ELF4 (Homo sapiens, UniProt Q99607 1-663)
Summary of the method: as §1

ELF3 = molecular target: T7, ELF3 (Homo sapiens, UniProt P78545 1-371)
T7 sequence: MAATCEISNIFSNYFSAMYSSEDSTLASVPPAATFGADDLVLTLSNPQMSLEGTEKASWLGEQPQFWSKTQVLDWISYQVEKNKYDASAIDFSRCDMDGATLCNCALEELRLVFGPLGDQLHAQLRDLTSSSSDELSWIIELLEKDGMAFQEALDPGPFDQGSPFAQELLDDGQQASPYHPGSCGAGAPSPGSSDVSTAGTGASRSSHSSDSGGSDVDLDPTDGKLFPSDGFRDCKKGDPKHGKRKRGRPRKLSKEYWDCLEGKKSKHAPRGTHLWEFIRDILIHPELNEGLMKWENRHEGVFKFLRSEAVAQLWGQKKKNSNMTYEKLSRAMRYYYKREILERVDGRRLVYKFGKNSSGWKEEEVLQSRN
Summary of the method: as §1

ETV1 = ETV1 (Homo sapiens, UniProt P50549 1-477)
Summary of the method: as §1

ERF = molecular target: T8, ERF (Homo sapiens, UniProt P50548 1-548)
T8 sequence: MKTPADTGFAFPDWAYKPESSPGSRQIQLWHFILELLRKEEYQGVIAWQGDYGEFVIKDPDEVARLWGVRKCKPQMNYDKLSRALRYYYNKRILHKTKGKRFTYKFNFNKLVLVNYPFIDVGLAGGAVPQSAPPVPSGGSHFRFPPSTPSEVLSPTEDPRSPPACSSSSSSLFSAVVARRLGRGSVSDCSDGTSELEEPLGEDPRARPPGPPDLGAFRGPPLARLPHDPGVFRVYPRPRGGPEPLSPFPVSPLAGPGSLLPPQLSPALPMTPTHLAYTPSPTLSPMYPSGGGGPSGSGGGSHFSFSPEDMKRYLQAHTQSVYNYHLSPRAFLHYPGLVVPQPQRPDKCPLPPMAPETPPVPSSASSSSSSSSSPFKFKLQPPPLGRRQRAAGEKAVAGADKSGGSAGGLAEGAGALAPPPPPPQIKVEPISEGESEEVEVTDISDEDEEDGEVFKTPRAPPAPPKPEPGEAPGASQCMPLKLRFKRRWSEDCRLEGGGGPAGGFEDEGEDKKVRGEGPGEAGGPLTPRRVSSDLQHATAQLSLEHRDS
Summary of the method: as §1

SPDEF = molecular target: T9, SPDEF (Homo sapiens, UniProt O95238 1-335)
T9 sequence: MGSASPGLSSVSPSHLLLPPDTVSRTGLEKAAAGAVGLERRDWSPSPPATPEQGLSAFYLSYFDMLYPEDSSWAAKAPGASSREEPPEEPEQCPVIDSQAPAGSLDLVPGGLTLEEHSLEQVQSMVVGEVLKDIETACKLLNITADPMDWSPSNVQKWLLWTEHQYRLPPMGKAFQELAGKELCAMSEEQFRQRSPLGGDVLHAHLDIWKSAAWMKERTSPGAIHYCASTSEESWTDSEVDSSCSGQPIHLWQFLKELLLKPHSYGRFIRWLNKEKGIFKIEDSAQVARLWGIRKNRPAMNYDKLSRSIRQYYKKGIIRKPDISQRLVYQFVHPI
Summary of the method: as §1

ETV3 = molecular target: T10, ETV3 (Homo sapiens, UniProt P41162-2 1-143)
T10 sequence: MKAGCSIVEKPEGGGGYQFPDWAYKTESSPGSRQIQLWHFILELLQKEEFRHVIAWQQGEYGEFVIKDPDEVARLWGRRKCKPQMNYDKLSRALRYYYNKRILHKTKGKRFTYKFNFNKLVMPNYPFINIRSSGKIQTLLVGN
Summary of the method: as §1

ELK4 = molecular target: T11, ELK4 (Homo sapiens, UniProt P28324-2 1-405)
T11 sequence: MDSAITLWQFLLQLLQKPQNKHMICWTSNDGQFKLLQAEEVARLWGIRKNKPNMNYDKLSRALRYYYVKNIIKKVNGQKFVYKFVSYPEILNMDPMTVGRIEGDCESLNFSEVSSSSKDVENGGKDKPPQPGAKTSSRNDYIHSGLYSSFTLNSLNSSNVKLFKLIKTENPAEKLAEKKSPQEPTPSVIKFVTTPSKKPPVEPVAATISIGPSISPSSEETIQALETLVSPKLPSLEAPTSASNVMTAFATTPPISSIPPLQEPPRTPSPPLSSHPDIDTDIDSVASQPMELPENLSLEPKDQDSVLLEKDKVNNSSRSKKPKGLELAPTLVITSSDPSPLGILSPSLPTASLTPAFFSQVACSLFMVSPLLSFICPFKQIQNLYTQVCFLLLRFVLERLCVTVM
Summary of the method: as §1

ETV5, sequence (P41161 whole entry): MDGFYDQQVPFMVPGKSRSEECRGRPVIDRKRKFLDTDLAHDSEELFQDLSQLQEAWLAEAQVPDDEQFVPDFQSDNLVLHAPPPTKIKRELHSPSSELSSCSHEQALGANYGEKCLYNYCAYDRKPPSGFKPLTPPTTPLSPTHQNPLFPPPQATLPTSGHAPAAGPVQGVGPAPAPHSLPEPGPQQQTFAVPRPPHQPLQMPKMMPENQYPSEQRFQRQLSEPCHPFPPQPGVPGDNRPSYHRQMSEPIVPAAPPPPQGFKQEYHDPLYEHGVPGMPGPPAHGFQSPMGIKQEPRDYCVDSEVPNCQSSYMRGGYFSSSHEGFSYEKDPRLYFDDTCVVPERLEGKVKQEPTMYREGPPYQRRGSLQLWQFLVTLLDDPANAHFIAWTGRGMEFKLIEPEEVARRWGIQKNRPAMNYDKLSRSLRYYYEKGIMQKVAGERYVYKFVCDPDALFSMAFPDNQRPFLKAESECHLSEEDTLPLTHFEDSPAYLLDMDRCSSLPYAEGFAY
ETV1, sequence (P50549 whole entry): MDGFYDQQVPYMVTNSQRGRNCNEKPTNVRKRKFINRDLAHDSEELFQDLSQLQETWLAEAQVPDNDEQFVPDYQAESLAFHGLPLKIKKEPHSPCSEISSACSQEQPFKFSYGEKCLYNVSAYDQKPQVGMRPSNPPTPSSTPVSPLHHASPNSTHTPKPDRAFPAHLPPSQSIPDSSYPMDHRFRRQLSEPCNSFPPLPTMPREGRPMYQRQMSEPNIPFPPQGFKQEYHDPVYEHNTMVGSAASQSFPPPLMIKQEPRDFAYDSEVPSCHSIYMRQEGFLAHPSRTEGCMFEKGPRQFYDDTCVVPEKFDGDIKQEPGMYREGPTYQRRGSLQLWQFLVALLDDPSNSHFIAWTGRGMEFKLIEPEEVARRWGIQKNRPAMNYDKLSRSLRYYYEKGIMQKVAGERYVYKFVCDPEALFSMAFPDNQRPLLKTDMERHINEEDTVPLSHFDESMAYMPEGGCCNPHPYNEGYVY
ELF1, sequence (P32519 whole entry): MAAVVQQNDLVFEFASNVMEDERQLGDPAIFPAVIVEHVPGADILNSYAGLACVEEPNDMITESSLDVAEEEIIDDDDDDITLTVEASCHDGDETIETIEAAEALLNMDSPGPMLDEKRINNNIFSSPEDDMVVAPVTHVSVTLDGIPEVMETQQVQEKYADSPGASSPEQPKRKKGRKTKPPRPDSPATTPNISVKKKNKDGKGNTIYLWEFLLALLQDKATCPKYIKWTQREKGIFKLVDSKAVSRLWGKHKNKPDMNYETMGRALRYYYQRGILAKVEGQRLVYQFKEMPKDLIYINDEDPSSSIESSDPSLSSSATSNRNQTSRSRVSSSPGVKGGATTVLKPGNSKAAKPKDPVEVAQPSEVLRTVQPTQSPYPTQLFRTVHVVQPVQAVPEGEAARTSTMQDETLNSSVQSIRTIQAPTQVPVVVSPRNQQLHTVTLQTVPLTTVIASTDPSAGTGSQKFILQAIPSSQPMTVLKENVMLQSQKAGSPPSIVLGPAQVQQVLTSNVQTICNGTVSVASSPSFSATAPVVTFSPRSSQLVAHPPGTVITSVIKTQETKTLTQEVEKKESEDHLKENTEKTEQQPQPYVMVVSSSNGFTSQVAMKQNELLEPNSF
SPIB, sequence (Q01892 whole entry): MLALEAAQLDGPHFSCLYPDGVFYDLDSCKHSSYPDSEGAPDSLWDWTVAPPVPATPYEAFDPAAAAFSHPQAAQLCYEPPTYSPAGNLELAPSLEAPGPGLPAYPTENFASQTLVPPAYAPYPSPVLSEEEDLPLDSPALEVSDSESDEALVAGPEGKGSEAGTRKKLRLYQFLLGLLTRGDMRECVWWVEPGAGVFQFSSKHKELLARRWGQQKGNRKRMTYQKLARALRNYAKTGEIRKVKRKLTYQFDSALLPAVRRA
ELF4, sequence (Q99607 whole entry): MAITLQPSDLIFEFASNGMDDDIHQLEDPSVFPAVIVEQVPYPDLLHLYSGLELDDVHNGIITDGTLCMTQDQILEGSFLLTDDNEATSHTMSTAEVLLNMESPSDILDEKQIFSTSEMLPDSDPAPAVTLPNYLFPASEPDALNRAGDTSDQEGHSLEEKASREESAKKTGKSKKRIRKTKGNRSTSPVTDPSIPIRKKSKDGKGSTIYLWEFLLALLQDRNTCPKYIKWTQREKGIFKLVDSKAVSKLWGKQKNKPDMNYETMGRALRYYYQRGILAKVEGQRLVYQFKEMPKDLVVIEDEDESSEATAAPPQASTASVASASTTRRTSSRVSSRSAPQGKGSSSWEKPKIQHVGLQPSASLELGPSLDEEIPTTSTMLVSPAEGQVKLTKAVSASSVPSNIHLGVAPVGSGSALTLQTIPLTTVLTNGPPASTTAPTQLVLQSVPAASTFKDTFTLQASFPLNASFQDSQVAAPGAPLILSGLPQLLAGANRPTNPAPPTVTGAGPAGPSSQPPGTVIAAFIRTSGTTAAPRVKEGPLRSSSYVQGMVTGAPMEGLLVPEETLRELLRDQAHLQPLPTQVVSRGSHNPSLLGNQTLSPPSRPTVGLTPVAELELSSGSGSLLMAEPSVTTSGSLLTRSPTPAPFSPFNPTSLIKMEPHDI

TCGTAT
binding signal (ELK1): 1.08 fold enrichment (6-mer frequency, TF over GST control) | binding signal (GABPA): 1.01 fold enrichment (6-mer frequency, TF over GST control) | binding signal (ERG): 1.03 fold enrichment (6-mer frequency, TF over GST control) | binding signal (ELF1): 1.03 fold enrichment (6-mer frequency, TF over GST control) | binding signal (EHF): 1 fold enrichment (6-mer frequency, TF over GST control) | binding signal (SPIB): 1.07 fold enrichment (6-mer frequency, TF over GST control) | binding signal (ELK3): 1.01 fold enrichment (6-mer frequency, TF over GST control) | binding signal (FEV): 1.05 fold enrichment (6-mer frequency, TF over GST control) | binding signal (ETV5): 1.02 fold enrichment (6-mer frequency, TF over GST control) | binding signal (ELF4): 1.02 fold enrichment (6-mer frequency, TF over GST control) | binding signal (ELF3): 1.05 fold enrichment (6-mer frequency, TF over GST control) | binding signal (ETV1): 1 fold enrichment (6-mer frequency, TF over GST control) | binding signal (ERF): 1.06 fold enrichment (6-mer frequency, TF over GST control) | binding signal (SPDEF): 1.05 fold enrichment (6-mer frequency, TF over GST control) | binding signal (ETV3): 1.05 fold enrichment (6-mer frequency, TF over GST control)

GACTTA
binding signal (GABPA): 1.03 fold enrichment (6-mer frequency, TF over GST control) | binding signal (EHF): 1.04 fold enrichment (6-mer frequency, TF over GST control) | binding signal (ETV5): 1.01 fold enrichment (6-mer frequency, TF over GST control) | binding signal (ELK4): 1 fold enrichment (6-mer frequency, TF over GST control) | binding signal (ETV3): 1.02 fold enrichment (6-mer frequency, TF over GST control)
